Screening data (PubChem)
The list is not random: actives were taken first. Their share in the collection is about 3.1%.
DRD3 agonist – agonists of human D3 dopamine receptor; D3R DiscoveRx beta-arrestin cells, luminescence, 90 min; max activation, %; hit rate 0.58% among 410,000; in the data active = max activation above about 30%
Target sequence (P35462 whole entry, looked up): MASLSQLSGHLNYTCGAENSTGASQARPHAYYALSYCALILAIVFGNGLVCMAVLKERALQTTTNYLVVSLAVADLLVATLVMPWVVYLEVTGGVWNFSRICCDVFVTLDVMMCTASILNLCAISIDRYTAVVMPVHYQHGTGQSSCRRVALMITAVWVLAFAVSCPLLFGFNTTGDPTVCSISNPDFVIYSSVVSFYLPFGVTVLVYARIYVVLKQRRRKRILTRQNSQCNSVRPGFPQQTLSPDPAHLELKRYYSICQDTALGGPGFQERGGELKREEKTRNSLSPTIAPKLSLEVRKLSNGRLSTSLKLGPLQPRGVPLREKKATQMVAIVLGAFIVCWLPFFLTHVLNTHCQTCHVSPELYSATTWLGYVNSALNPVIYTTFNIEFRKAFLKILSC
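Cells at 1500/well, incubated overnight, then treated with pinned compounds (dopamine as control) for 90 min at 37 degrees C. DiscoveRx reagent added for 30 - 60 minutes at room temperature; luminescence read.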
uPA surface inh – cell surface uPA generation inhibition. cell surface uPA generation assay, qHTS. Potency, µM (series often up to 38.3 µM), actives largely listed as inhibitors. hit rate 0.31% among 330,000. AID 540303; active = well fitted inhibition curve with a large enough effect; inconclusive = small, poorly fitted or top-dose-only effect; inactive = no such curve, though single readings can be large or run the other way; tested in mouse RAW 264.7 cells; note: nearly all actives have a fitted effect of over 55% in size
DRD3 antagonist – antagonists of human D3 dopamine receptor; max response, negative = inhibition, %; P35462; hit rate 2.5% among 360,000; D3R cells, DiscoveRx beta-arrestin luminescence, antagonist mode; stronger effect = lower value; AID 652054; in the data active = max response below about -50%; inconclusive = no clear call, values can overlap the other calls
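Cells expressing the human receptor were seeded at 1500 cells/well, incubated overnight at 37 degrees C in 5% CO2, then exposed to library compounds with dopamine controls for 90 minutes at 37 degrees C before luminescent detection.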
RGS4 inhibitor – inhibitors of human regulator of G protein signaling 4. hit rate 0.039% among 390,000. P49798. Transcreener GDP fluorescence polarization, RGS4-accelerated GTP hydrolysis. AID 504845. Potency, µM (series often up to 114 µM), most hits filed as inhibitors; active = well fitted inhibition curve with a large enough effect; inconclusive = small, poorly fitted or top-dose-only effect; inactive = no such curve, though single readings can be large or run the other way; note: nearly all actives have a fitted effect of over 75% in size
Target sequence (P49798 whole entry, looked up): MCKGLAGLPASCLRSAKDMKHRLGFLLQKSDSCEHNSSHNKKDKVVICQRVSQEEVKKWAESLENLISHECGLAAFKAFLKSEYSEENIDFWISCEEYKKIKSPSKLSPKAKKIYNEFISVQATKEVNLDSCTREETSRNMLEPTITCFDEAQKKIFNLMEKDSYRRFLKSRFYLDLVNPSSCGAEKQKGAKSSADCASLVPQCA
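MLSMR compounds (23 nl, pin-transferred) preincubated 10 min at room temperature with a 500nM (2x) first reagent, then RGS4 at 900nM (2x) plus Transcreener GDP mix added; fluorescence polarization (620/688 nm) read before and after 90 min at 30 °C.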
Large screens that a line does not name were inactive.

COc1ccc(/C=C/C(=O)c2ccc(O)cc2)cc1CN1CCOCC1	none
O=C(NCCN1CCN(c2ccccc2)CC1)Nc1ccccc1Br	DRD3 antagonist -79
Cc1cccc(N2CCN(c3ncnc4onc(C)c34)CC2C)c1 (configuration not stated)	none (no result: uPA surface inh, DRD3 antagonist)
S=c1[nH]nc(-c2cc(-c3ccccc3)n[nH]2)n1/N=C/C(Br)=C/c1ccccc1	DRD3 antagonist -66.7
Cc1nc(Nc2ccccc2)c2oc3ccc(Cl)cc3c2n1	DRD3 agonist 92.6
Cc1csc(NC(=O)c2cccn2C)n1	none
CC1(C)S[C@@H]2[C@H](NC(=O)C(N)c3ccccc3)C(=O)N2[C@H]1C(=O)OC1OC(=O)c2ccccc21 (some centres not stated)	none (no result: uPA surface inh, DRD3 antagonist, RGS4 inhibitor)
O=C(COCc1cc(-c2ccc3c(c2)OCO3)on1)NCc1ccc(F)cc1	none (no result: uPA surface inh, DRD3 antagonist)
Cc1ccc(S(=O)(=O)N2CCCCC2)cc1	none
COC(=O)c1ccc(NC(=O)CN(Cc2ccccc2)S(=O)(=O)c2ccc(Cl)cc2)cc1	none (no result: uPA surface inh, DRD3 antagonist)
Cc1cccc(/C=C/C(=O)c2cc(Br)ccc(=O)c2O)c1	DRD3 antagonist -59
OC(COc1c(F)cc(Br)cc1F)CN1CCc2ccccc2C1 (configuration not stated)	uPA surface inh inconclusive, DRD3 antagonist -111
CCOc1ccc(NC(=O)CN(C)C(=O)c2ccc(N3CCCC3)c([N+](=O)[O-])c2)cc1OCC	DRD3 antagonist -59.7
CCC(C)(C)C1CCc2[nH]nc(C(=O)NCc3ccc(Cl)cc3)c2C1 (configuration not stated)	DRD3 antagonist -75.0
CCNC(=O)C1=C(O)c2sccc2N(C)S1(=O)=O	none
CC1(Oc2ccc(-n3ccnc3)cc2)CCN(Cc2cccn2-c2nccs2)C1 (configuration not stated)	DRD3 agonist 56.1 (no result: uPA surface inh, RGS4 inhibitor)
CCNC(=O)C1(C)CCN(C(=O)c2ccc3c(c2)CCO3)C1 (configuration not stated)	DRD3 antagonist -51 (no result: uPA surface inh, RGS4 inhibitor)
CN(C(=O)Cn1cnc2onc(-c3ccc(F)cc3)c2c1=O)c1ccccc1Cl	none (no result: uPA surface inh, DRD3 antagonist)
CCCNC(=S)NC1CC2CCCC(C1)N2Cc1ccccc1OC (configuration not stated)	none (no result: uPA surface inh, RGS4 inhibitor)
Cc1oc(-c2ccc(Cl)cc2)[n+]([O-])c1C	DRD3 antagonist -67
CN=C(NC)NCc1ccccc1	none (no result: uPA surface inh, DRD3 antagonist, RGS4 inhibitor)
CC(C)(CNCc1ccccc1)NS(=O)(=O)c1ccccc1	none
CC(C)CN1CCC(C(=O)NC(c2ccc(F)cc2)c2ccc3ccccc3n2)CC1 (configuration not stated)	DRD3 antagonist inconclusive (no result: uPA surface inh, RGS4 inhibitor)
N#Cc1c(Nc2ccccc2)[n+]([O-])c2ccc(Cl)cc2[n+]1[O-]	DRD3 antagonist -54.6, RGS4 inhibitor inconclusive
O=C(NC(c1ccc(-c2ccccc2)cc1)c1cnccn1)C1CCN(Cc2ccc(Cl)c(Cl)c2)CC1 (configuration not stated)	DRD3 antagonist -57.4 (no result: uPA surface inh, RGS4 inhibitor)
CCCCN(Cc1ccccc1)C1CCN(Cc2ccccc2)CC1	DRD3 antagonist -76.2
NC(CO)c1csc(Nc2ccc(C(F)(F)F)cn2)n1 (configuration not stated)	none (no result: uPA surface inh, RGS4 inhibitor)
Cc1nc(NCCCN2CCOCC2)c2cnn(-c3ccccc3)c2n1	DRD3 antagonist -51
CCOCCCn1c(SCC(=O)Nc2ccccc2Cl)nc2c(oc3ccccc32)c1=O	none (no result: uPA surface inh, DRD3 antagonist)
Cc1nn(-c2ccccc2)c(=S)n1-c1ccccc1	none
Oc1c(C(Nc2cccc(C(F)(F)F)c2)c2ccncc2)ccc2cccnc12 (configuration not stated)	DRD3 antagonist -54
COc1ccc(Cl)cc1NC(=O)CCCn1c(C)c2cnn(-c3ccccc3)c(=O)c2c1C	DRD3 agonist 42 (no result: uPA surface inh, DRD3 antagonist)
c1ccc(OCCCN2CCCC2)cc1	DRD3 antagonist inconclusive (no result: uPA surface inh)
CCCSc1nsc(NC(=O)C(c2ccccc2)c2ccccc2)n1	DRD3 antagonist -71
CCOC(=O)c1cnc2cc3c(cn2c1=O)CCCC3	none
CCc1ccc(NC(=O)N2CCN(Cc3cc(=O)n4nc(-c5ccccc5OC)sc4n3)CC2)cc1	none (no result: uPA surface inh, DRD3 antagonist)
COc1ccc([N+](=O)[O-])cc1NC(=O)CCN1CCN(c2ccccc2)CC1	DRD3 agonist 75
Cc1cc(C)n(CC(=O)N/N=C/c2cc(Br)cc([N+](=O)[O-])c2O)n1	uPA surface inh inconclusive, DRD3 antagonist -66.4
N#C/C(=N\Nc1cccc(Cl)c1)C(=O)c1ccccc1	DRD3 antagonist -86
CO[C@@H]1[C@@H](O[C@@H]2O[C@H](C)[C@@H](O[C@H]3C[C@@](C)(O)[C@@H](O)[C@H](C)O3)[C@H](N(C)C)[C@H]2O)[C@@H](CC=O)C[C@@H](C)[C@@H](O[C@@H]2CC[C@H](N(C)C)[C@@H](C)O2)/C=C/C=C/C[C@@H](C)OC(=O)C[C@H]1O	none (no result: uPA surface inh, DRD3 antagonist, RGS4 inhibitor)
O=C(NC(c1ccc(-c2ccccc2)cc1)c1cnccn1)C1CCN(Cc2ccc3c(c2)OCO3)CC1 (configuration not stated)	DRD3 antagonist -65.8 (no result: uPA surface inh, RGS4 inhibitor)
O=C(NCCN1CCCCC1)Nc1ccc(Br)cc1	DRD3 antagonist -54
Cn1nnnc1SCCNCc1ccccc1Cl	none (no result: uPA surface inh, DRD3 antagonist)
COc1ccc(NC(=O)O/N=C/c2c(C)nn(C(C)(C)C)c2C)cc1	uPA surface inh 2µM
CC1CCCC(C)N1CCCNC(=O)Cn1ncc2c([nH]c3ccccc32)c1=O (configuration not stated)	none
Cc1nc(-c2ccc(S(=O)(=O)NCc3ccccc3Cl)cc2)co1	none (no result: uPA surface inh, DRD3 antagonist)
CC(=O)NS(=O)(=O)c1ccc(NC(=S)NC(=O)c2ccco2)cc1	DRD3 antagonist -109.5
COc1ccc(/C=C2\CCCC3C2=NN(C(=O)c2scnc2C)C3c2ccc(OC)c(OC)c2)cc1OC (configuration not stated)	DRD3 agonist 72 (no result: uPA surface inh)
Cc1ccc(NC(=O)CCCn2c3ccccc3c(=O)c3cc(C)ccc32)c(Br)c1	DRD3 agonist 39.1 (no result: uPA surface inh, DRD3 antagonist)
CCN(CC)S(=O)(=O)c1ccc(OC)c(NC(=O)c2sc3ccccc3c2Cl)c1	none (no result: uPA surface inh, DRD3 antagonist)
c1ccc(COc2cccc(-c3cc4nc(NCCc5ccncc5)ccn4n3)c2)cc1	DRD3 agonist 87.9 (no result: uPA surface inh, RGS4 inhibitor)
CCc1ccc(S(=O)(=O)/N=C2\C=C(NS(=O)(=O)c3ccccc3)C(=O)c3ccccc32)cc1	DRD3 antagonist inconclusive
O=C(CCN1CCCC1)Nc1cccc(Br)c1	none
Cc1ccc2[nH]c(CSc3nnc(NC(=O)c4ccc(Cl)cc4)s3)cc(=O)c2c1	none (no result: uPA surface inh, DRD3 antagonist)
c1ccc(CN2C3=NCCN3c3ccccc32)cc1	none
O=C(NCCN1CCN(c2ccccc2)CC1)Nc1ccccc1Cl	DRD3 antagonist -83
Cc1c(N/N=C(\C#N)C(=O)c2ccccc2)c(=O)n(-c2ccccc2)n1C	DRD3 antagonist -68
COc1ccc(C2NC(=S)N3C(c4ccc(OC)c(OC)c4)NC(=S)N23)cc1OC (configuration not stated)	none (no result: uPA surface inh, DRD3 antagonist, RGS4 inhibitor)
CN(CC(=O)Nc1ccc(OC(F)(F)F)cc1)C(=O)/C=C/c1ccco1	DRD3 antagonist inconclusive
Cc1c(/C=N\NC(=O)C2COc3ccc(C(C)(C)C)cc3O2)c2ccccc2n1C (configuration not stated)	DRD3 agonist 58
Cc1ccc(-c2c3c(=O)n(C)c(=O)n(C)c3c3c(C)nc4ccccc4n23)cc1	none (no result: uPA surface inh, DRD3 antagonist)
C[C@H](CO)N1C[C@H](C)[C@@H](CN(C)C(=O)c2ccc(F)cc2)Oc2cc(Br)ccc2S1(=O)=O	DRD3 antagonist -95 (no result: uPA surface inh, RGS4 inhibitor)
